# Assay outcomes: PubChem BioAssay, several laboratories
# Shown are actives, neighbours in structure and some others; about 4.3% of the full set was active somewhere.
# NALP1 inh – NALP1 inhibition. S. cerevisiae NALP1/ASC/caspase-1 growth, X-gal OD620, 72 h. inhibition, % at 10 µM. actives 0.61% (n = 280,000). AID 2071; in the data active means inhibition mostly above about 24%, no sharp cut-off; inactive means mostly below about 32%
# NR3A LBD binder – modulators (binders) of human NR3A ligand-binding domain. NR3A LBD differential scanning fluorimetry, Tm shift; 0% = protein alone, 100% = glycine-bound protein. Tm shift relative to glycine control, % at 25 µM. actives 2.5% (n = 340,000);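 active means melting temperature shift of at least 10% of the positive control shift, at one fixed dose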
# CR mimetic SO – yeast age-related superoxide inhibition as caloric restriction mimetic; S. cerevisiae aged cells, superoxide DHE fluorescence; hits give low values; superoxide response (% of plate mean), % at 10 µM; actives 0.18% (n = 330,000);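 active means superoxide response under a set limit, about three screen SD below normal, cut at about 65% in these data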;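 further: yeast aged for seven days with compound at 30 °C before DHE staining; 100% = average MFI of all compound-treated wells on the plate with controls excluded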
# UBC13 inh – human UBC13 polyubiquitination inhibition; P61088; UBC13 polyubiquitin chain formation, TR-FRET; inhibition, % at 20 µM; actives 0.47% (n = 330,000); in the data active means inhibition above about 45%, passing the limit was not always enough
# Target sequence (P61088 whole entry, looked up): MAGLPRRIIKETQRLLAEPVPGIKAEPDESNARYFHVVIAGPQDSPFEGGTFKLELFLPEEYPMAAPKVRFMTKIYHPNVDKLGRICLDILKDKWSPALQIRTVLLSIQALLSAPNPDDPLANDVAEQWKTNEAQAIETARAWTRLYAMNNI
# dFosB act – activators of mouse delta FosB homodimer | purified delta FosB, TAMRA-CDK5 oligo fluorescence polarization; percent of positive-control signal above neutral wells | P13346 | actives 0.99% (n = 340,000) | activation, % at 25 µM;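 active means mean activation above about 17%, with every replicate also reaching it, limit read from the data, passing the limit was not always enough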
# Target sequence (P13346 whole entry, looked up): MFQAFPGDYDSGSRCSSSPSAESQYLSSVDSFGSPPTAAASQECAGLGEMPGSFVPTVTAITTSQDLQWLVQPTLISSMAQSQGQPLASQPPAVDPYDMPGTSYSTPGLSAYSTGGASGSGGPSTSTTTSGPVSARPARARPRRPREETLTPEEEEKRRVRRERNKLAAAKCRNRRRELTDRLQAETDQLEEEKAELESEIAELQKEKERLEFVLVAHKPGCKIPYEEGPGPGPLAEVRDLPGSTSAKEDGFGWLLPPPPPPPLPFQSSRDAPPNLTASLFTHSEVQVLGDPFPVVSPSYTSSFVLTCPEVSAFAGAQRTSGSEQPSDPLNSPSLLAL
# * = called active by the depositor; ? = inconclusive; · = not tested or not shown; ! = repeats disagree.
SMILES,NALP1 inh,NR3A LBD binder,CR mimetic SO,UBC13 inh,dFosB act
C(=N\Nc1nc2ccccc2s1)/c1cccs1,-3.1,-2.0,94.8,-5.7,-10.5
Cc1ccc(CC2SC(N=C(N)N)=NC2=O)cc1 (stereo not given),21.2,-0.1,136.0,7.3,2.9
Cc1cccc(NC(=O)CSc2nc3nc4c(cc3c(=O)n2-c2ccccc2)CCCC4)c1,34.7,18.8*,102.6,-2.7,0.8
NNc1nc(NCc2ccccc2)nc(N2CCOCC2)n1,-5.2,13.6*,92.7,0.0,-4.8
Oc1ccc(-c2nnc(Nc3cccc(O)c3)c3ccccc23)cc1,43.9*,13.4*,90.7,4.8,-2.2
Cc1nc(Nc2cccc(Cl)c2)c2oc3ccccc3c2n1,4.2,36.0*,116.6,17.2,-25.7
O=C1C=CC(=O)N1CCNc1ncc(C(F)(F)F)cc1Cl,54.6*,-0.5,·,-0.4,-5.1
CC(=O)c1c(O)cc(C)n(-c2ccc(F)cc2)c1=O,28.7*,1.7,100.6,-3.5,0.3
COc1ccc(-c2csc(NC(=O)c3ccco3)n2)cc1,5.0,-5.8,103.3,0.7,-5.2
Cc1ccc(-c2nnc(NCc3nc4ccccc4[nH]3)c3ccccc23)cc1S(=O)(=O)N1CCCCC1,14.6,2.4,96.0,-4.5,79.5*
COc1ccc(CNC(=O)Nc2ccc(OC)cc2)cc1,17.3,·,85.6,3.1,10.1
CC(C)CN1CCN=C1Nc1ccccc1,22.2,-2.3,102.5,-5.2,-2.3
CC(=O)Nc1ccc(OCc2cccc3ccccc23)cc1,29.1*,-3.0,98.7,6.8,-2.9
O=C(CN1CCN(C(=O)CCC(=O)N2CCC(c3ccccc3)=N2)CC1)Nc1ccc(F)cc1,·,18.1*,·,-7.0,-7.7
CCc1cc(-c2[nH]ncc2-c2ccc(OC)cc2)c(O)cc1O,-14.3,40.6*,100.0,-0.2,0.7
CC(NC=O)c1nc2ccccc2n1CCc1ccccc1 (stereo not given),15.3,-1.4,105.6,1.7,6.8
CC(C)c1ccc(/C=C2\CC/C(=C\C=N\N(C)C)C2=O)cc1,43.7*,-0.3,95.1,-39.1,-1.6
CCn1c(O)c(/C=C2\C=NN=C2c2ccccc2)sc1=S,·,-2.1,96.4,4.5,7.1
CC(C)(C)OC(=O)NCc1ccc(CNC(=O)c2[nH]cnc2C(=O)NC2CCN(C(=O)OC(C)(C)C)CC2)cc1,·,-7.6,79.3,-0.4,-14.5
CC(C)C(=O)Nc1nc2ccc(S(C)(=O)=O)cc2s1,-3.8,-6.9,101.3,1.8,-1.3
CC(=O)c1sc(NC(=O)c2ccc(C(C)(C)C)cc2)nc1C,-2.1,-1.0,95.1,-0.6,-12.0
O=C(Nc1cccc(F)c1)c1ccc(S(=O)(=O)N2CCCCC2)cc1,7.0,16.9*,99.8,0.6,-8.7
Cc1nc2nc(C)n(CCN3CCOCC3)c(=O)c2c(-c2cccc([N+](=O)[O-])c2)c1C(=O)CCCCCCCCCCN1CCC(c2ccccc2)(c2ccccc2)CC1,·,-7.7,·,·,36.9*
CCOc1ccc(NC(=O)c2ccc(NC(=O)COC(=O)Cc3ccc(OC)cc3)cc2)cc1,-3.5,5.4,104.6,-10.6,0.6
CSc1ccc(/C=C/C(=O)c2ccc(NC(C)=O)cc2)cc1,53.2*,5.8,106.6,6.7,-0.6
SMILES,NALP1 inh,NR3A LBD binder,CR mimetic SO,UBC13 inh,dFosB act
CN(C)S(=O)(=O)c1ccc(NC(=O)c2cc3ccccc3o2)cc1,21.8,30.7*,94.5,-1.5,-17.2
COc1ccc(-c2csc(NC(=O)CSc3nc4ccccc4c(=O)[nH]3)n2)cc1,9.6,20.6*,119.6,2.0,13.1
Nc1nc(Nc2ccccc2)nc(N2CCOCC2)c1[N+](=O)[O-],22.6,1.2,86.6,-8.3,-4.0
Cc1cccc(C)c1NC(=O)C1C2C=CC(C2)C1C(=O)O (stereo not given),15.7,-0.1,90.8,-3.5,2.4
O=C(Nc1ccc(F)cc1)N1CCN(C(=O)C2CCCO2)CC1 (stereo not given),34.0*,-3.0,111.0,-1.8,0.5
O=[N+]([O-])c1ccc(NNC(=S)Nc2ccccc2)cc1,2.0,-1.2,104.6,-26.9,-6.8
CSc1ccccc1C(=O)OCC(=O)Nc1ccc(N2CCOCC2)cc1,·,0.5,76.6,-3.1,-5.6
O=C(CSc1ccc(-c2ccc(Cl)cc2)nn1)Nc1ccc2c(c1)OCCO2,27.3,11.5*,97.4,-6.5,10.4
COCCN1CCC(CNCc2cn(-c3cc(C)ccc3C)nc2-c2ccccc2)C1 (stereo not given),5.0,4.5,103.5,-1.4,3.0
O=C(CSc1nnc(CNC(=O)c2cccs2)o1)Nc1ccccc1F,-7.4,0.9,100.5,-4.2,5.0
Oc1cccc(Nc2nc(NCC3CCCO3)c3ccccc3n2)c1 (stereo not given),8.8,-1.8,100.1,33.8,59.2*
COc1ccc(C2=Nc3cccc4cccc(c34)N2)cc1,24.9,-0.1,97.3,-42.6,54.6*
COc1ccccc1NC(=O)COC(=O)c1[nH]c(=O)[nH]c(=O)c1N,·,1.7,83.7,-4.5,-0.2
CCOc1ccc(C2Nc3cccc4cccc(c34)N2)cc1OC,4.1,-5.8,83.7,-34.3,4.2
CCCCN1C(=O)C(=O)N(CC(=O)N2CCc3ccccc32)C1=O,·,-1.4,117.2,-4.5,0.1
Cc1ccc2nc(N(CCCN(C)C)C(=O)CN3C(=O)c4ccccc4C3=O)sc2c1,11.2,-1.0,98.7,19.2,?
Cc1cccc(OCc2nnc(SCC(=O)N3CC(=O)Nc4ccccc43)o2)c1,14.0,-2.6,100.5,10.4,-29.2
CC(C)Cn1c(O)c(/C=C2\C=NN=C2c2ccccc2)sc1=S,28.3,29.9*,94.8,6.4,-3.9
COc1cccc(C(=O)Nc2ccc(NC(=O)c3cc4ccccc4o3)c(OC)c2)c1,23.6,23.3*,115.1,6.9,1.3
COc1ccc(NC(=O)NNC(=O)COc2ccc3ccccc3c2)cc1OC,2.7,15.9*,106.7,7.4,-28.5
CC(C)(O)C#Cc1ccc(CNC[C@H]2O[C@@H](n3cnc(C(N)=O)n3)[C@H](O)[C@@H]2O)s1,·,11.3*,·,·,-4.6
CC(=O)c1cccc(CN2CCC(n3nccc3NC(=O)CCOc3ccccc3)CC2)c1,31.3*,-1.2,79.9,-2.7,-5.9
Cc1ccc(C(=O)NC(Cc2ccccc2C(F)(F)F)C(=O)O)cc1 (stereo not given),·,1.6,100.6,·,5.6
COCCn1c(Cc2ccccc2)nnc1SCC(=O)NC1CCCCC1,10.0,2.5,103.1,-6.1,0.3
CCCCCNC(=O)C1CC=CCC1C(=O)O (stereo not given),-2.8,11.6*,107.6,-6.9,-0.3
CC1CCCCC1NC(=O)/C(C#N)=C/c1ccc(F)c(F)c1 (stereo not given),40.2,-2.1,102.6,-4.1,-3.1
O=C(NC(=S)Nc1ccccc1O)c1ccc(-c2ccc(Cl)cc2)o1,-8.5,29.5*,96.3,-20.6,-11.9
COc1cccc(-c2sc3ccc(OC)cc3c2-c2ccc(OCCN3CCCC3)cc2)c1,·,-0.7,85.3,·,-7.5
